Data taken from PubChem BioAssay (NCATS).
Results filed as inconclusive are left out. Active and inactive are the calls of the source. Unless noted, calls follow the shape of the dose curve; as a rule, active = well fitted curve in either direction with a large enough effect (not every such curve was filed as active); inconclusive = small, poorly fitted or top-dose-only effect, or another doubt; inactive = flat fitted curve, though single readings scatter.

How the values were obtained:
[1] = biological target: Lysosomal acid glucosylceramidase (Homo sapiens) (UniProt P04062); experiment: Glucocerebrosidase-p2 (AID 348; in the data active = potency below about 10 µM; also: potency is read from the fitted curve at half-maximal effect); settings: purified GBA, blue fluorogenic substrate, 40 min
Summary of the method: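 Normal human glucocerebrosidase (0.2 nM) with blue fluorogenic substrate (80 uM final) in citrate/phosphate pH 5.9 with 10mM sodium taurocholate, 0.01% tween-20; 40 min RT, NaOH/glycine stop; fluorescence Ex 365/Em 440; AC50 from a titration from 0.6 nM upwards.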

[2] = AP1 Signaling Pathway (AID 357); settings: ME-180 AP-1-bla reporter, EGF-induced, beta-lactamase ratio, 5 h; at 7.69 µM (top of the series) unless noted;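 also: ME-180 reporter cells stimulated with EGF at its EC50 level; % is scaled to controls: 0 for no effect and ±100 for the full control effect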
Summary of the method: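 Titration-series screen for positive or negative modulators of EC50 EGF-induced signaling in ME-180 cells carrying an AP-1-driven beta-lactamase reporter. After 5 hours at 37 degrees Celsius, CCF4 460nm/530nm emission ratio gave %Activity; AC50 values derived.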

[3] = biological target: Cytochrome P450 1A2 (Homo sapiens) (UniProt P05177); experiment: p450-cyp1a2 (AID 410; calls by dose curve; also: potency is read from the fitted curve at half-maximal effect;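 as to activity change, negative = inhibition: -100% = full effect of reference inhibitor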); settings: recombinant CYP1A2, luciferin-ME demethylation, luminescence; series mostly up to 57 µM
Summary of the method: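 20nM CYP1A2, 100uM Luciferin-ME (=Km), 100mM KPO4; cpd 10 min RT; +NADPH regen, 60 min RT; stop/detect 20 min; luminescence. Normalized to furafylline 57 uM = full inhibition.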

[4] = Stat Signaling Pathway (AID 446); settings: ME-180 SIE beta-lactamase reporter, IL-6 stimulated, 5 h; at 7.69 µM (top of the series) unless noted;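 also: ME-180 cervical cancer cells given 40 pM IL-6 alongside compound; SIE-controlled beta-lactamase reporter measured as 460/530 nm FRET emission ratio; % is scaled to controls: 0 for no effect and ±100 for the full control effect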
Summary of the method: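 FRET read-out (405 nm excitation, 460/530 nm emission) of a beta-lactamase reporter under a STAT-inducible element in ME-180 cervical carcinoma cells. Cells with compound receive 40 pM IL-6 for 5 h. Values are normalised to AC90 stimulation and AC90 JAK-inhibitor controls.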

[5] = biological target: Glucocorticoid receptor (Homo sapiens) (UniProt P04150); experiment: GR-GFP Redistribution (AID 450;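 active = compounds whose dose series gives a full or clear partial fitted curve of increased nuclear translocation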; also: potency is read from the fitted curve at half-maximal effect); settings: U2OS GR-GFP nuclear translocation, laser cytometry, 2 h
[6] = biological target: Glucocorticoid receptor (Homo sapiens) (UniProt P04150); experiment: GR-EFC Redistribution (AID 451; calls by dose curve; also: potency is read from the fitted curve at half-maximal effect); settings: CHO-K1 GR-EFC translocation, beta-gal luminescence, 2 h
Summary of the method: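 CHO-K1 cells expressing nuclear EA and GR-ED fragments of b-gal; compounds titrated up to 46 uM final, 2 h at 37 C. GR nuclear translocation read as complemented b-gal luminescence after 1 h RT detection.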

[7] = biological target: Mitogen-activated protein kinase 10 (Mus musculus) (UniProt Q61831); experiment: JNK3 AlphaScreen Assay (AID 530); settings: JNK3 lysate, c-Jun phosphorylation; series mostly up to 57.1 µM;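 also: kinase came from lysate of stimulated human HepG2 cells; signal reports phosphorylation of biotinylated GST-cJun 1-79 at Ser73 with 10 µM ATP; % is scaled to controls: 0 for no effect and ±100 for the full control effect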
Summary of the method: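 HepG2 lysate (IL-1b/TNFa pre-activated) + biotin-GST-cJun 1-79 + anti-pSer73 cJun; cpd titration, 15 min RT; ATP 10 uM start; Tris pH 7.6, MgCl2, DTT, vanadate; beads in EDTA buffer; AlphaScreen.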

[8] = biological target: 3',5'-cyclic-AMP phosphodiesterase 4B (Homo sapiens) (UniProt Q07343); experiment: qHTS Assay for Inhibitors of PDE-IV (AID 607; active = well fitted activation curve with a large enough effect in the main read-out, with a control signal flat, not every such curve was filed as active; also: % of control where 0% means no effect); settings: HEK293 ACTOne CNG channel cells, membrane potential fluorescence; series mostly up to 22.9 µM
Summary of the method: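 Cell-based read-out of cAMP via a modified cyclic nucleotide-gated channel and membrane potential dye (535/590 nm) in HEK293 cells expressing PDE4 endogenously. Compounds tested up to 22.9 uM final; 100 uM RO 20-1724 reference.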

[9] = biological target: Cytochrome P450 3A4 (Homo sapiens) (UniProt P08684); experiment: qHTS Assay for Inhibitors and Substrates of Cytochrome P450 3A4 (AID 884; active = well fitted curve in the direction sought with a large enough effect; an effect the other way counts as inactive or inconclusive; also: potency is read from the fitted curve at half-maximal effect; nearly all actives have a fitted effect of over 50% in size); settings: recombinant CYP3A4, Luciferin-PPXE luminescence; series mostly up to 57.1 µM
Summary of the method: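 Luminescent readout of luciferin produced by CYP3A4 (20 nM) dealkylation of Luciferin-PPXE, 25 uM (its KM). NADPH-driven reaction ran 60 min at RT after 10 min compound preincubation; data scaled to 57 uM ketoconazole as 100% inhibition.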

[10] = biological target: Cytochrome P450 3A4 (Homo sapiens) (UniProt P08684); experiment: qHTS Assay for Activators of Cytochrome P450 3A4 (AID 885; active = well fitted curve in the direction sought with a large enough effect; an effect the other way counts as inactive or inconclusive; also: nearly all actives have a fitted effect of over 65% in size); settings: recombinant CYP3A4, Luciferin-PPXE luminescence, 60 min; series mostly up to 57.1 µM
Summary of the method: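 Luminescent readout of luciferin formed from 25 uM Luciferin-PPXE (KM level) by 20 nM CYP3A4 in 200 mM KPO4, with 60 min NADPH-driven reaction at room temperature after 10 min compound exposure. Ketoconazole (57 uM) defined 100% inhibition.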

[11] = biological target: Cytochrome P450 2D6 (Homo sapiens) (UniProt P10635); experiment: qHTS Assay for Inhibitors and Substrates of Cytochrome P450 2D6 (AID 891; active = well fitted curve in the direction sought with a large enough effect; an effect the other way counts as inactive or inconclusive; also: potency is read from the fitted curve at half-maximal effect; nearly all actives have a fitted effect of over 60% in size); settings: recombinant CYP2D6, luciferin-ME EGE luminescence; series mostly up to 57.1 µM
Summary of the method: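 Luminescent read-out of luciferin formed by 5 nM human CYP2D6 demethylating 30 uM Luciferin-ME EGE (Km level) over 60 min at room temperature after NADPH regeneration addition. Data normalized to full inhibition by 1.43 uM quinidine.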

[12] = Confirmation and Secondary Assay for Modulators of Hemoglobin Beta Chain Splicing at IVS2 654 locus (AID 910; active = well fitted curve in the direction sought with a large enough effect; an effect the other way counts as inactive or inconclusive;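 also: HeLa cells stably carrying EGFP split by mutant beta-globin IVS2-654 intron; % of control where 0% means no effect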); settings: HeLa EGFP-654 splicing reporter, GFP fluorescence, 48 h; series mostly up to 38.3 µM
Summary of the method: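 HeLa cells stably expressing EGFP interrupted by β-globin IVS2-654 intron, seeded overnight in Opti-MEM/2% FCS, then treated 2 days at 37 °C. Restored splicing read as total peak GFP intensity per well by laser scanning cytometry (488 nm excitation, 500–520 nm emission); 500 nM antisense PNA as control.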

[13] = Confirmation and Secondary Assay for Modulators of Hemoglobin Beta Chain Splicing at IVS2 705 locus (AID 930; active = well fitted curve in the direction sought with a large enough effect; an effect the other way counts as inactive or inconclusive;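 also: HeLa cells stably expressing the EGFP-705 splicing reporter; GFP fluorescence per well restored by corrected splicing of the IVS2-705 intron in EGFP; % of control where 0% means no effect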); settings: HeLa EGFP-705 splicing reporter, GFP fluorescence, 48 h; series mostly up to 38.3 µM
Summary of the method: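 Secondary splice-site specificity test uses HeLa expressing CMV-driven EGFP interrupted by IVS2-705; cells were treated 2 days at 37C with 500 nM antisense PNA as positive control.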

[14] = qHTS Assay for Lipid Storage Modulators (AID 1519; calls by dose curve); settings: Drosophila S3 cells, BODIPY lipid droplet/cell ratio, laser cytometry, cells loaded with oleic acid; for activity change, negative = inhibition: at 57.5 µM (top of the series)
Summary of the method: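 Cells seeded at 5,000 per well were treated with compounds over a concentration series and loaded with oleic acid (400 uM, as added). Lipid droplet fluorescence (488 nm excitation, 500-530 nm channel) was read by laser-scanning cytometry and normalized to 20 uM Triacsin C.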

[15] = biological target: Ubiquitin carboxyl-terminal hydrolase 1 (Homo sapiens) (UniProt O94782); experiment: Inhibitors of USP1/UAF1: Pilot qHTS (AID 504865; active = well fitted curve in the direction sought with a large enough effect; an effect the other way counts as inactive or inconclusive;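 also: rhodamine fluorescence freed from ubiquitin-rhodamine substrate followed over time; top concentration of the series differs between compounds; % is scaled to controls: 0 for no effect and ±100 for the full control effect; nearly all actives have a fitted effect of over 35% in size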); settings: purified USP1/UAF1, Ub-rhodamine cleavage fluorescence; series mostly up to 54.9 µM
Summary of the method: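 Deubiquitinase activity followed as kinetic rhodamine fluorescence release from 150 nM Ub-Rho. 1 nM USP1/UAF1 with compound, after 15 min room-temperature preincubation, in HEPES pH 7.8 buffer containing TCEP, EDTA, BSA and Tween-20.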

[16] = Primary qHTS for small molecule stabilizers of the endoplasmic reticulum resident proteome: Secreted ER Calcium Modulated Protein (SERCaMP) assay (AID 1508630; active = well fitted curve in the direction sought with a large enough effect; an effect the other way counts as inactive or inconclusive; also: % is scaled to controls: 0 for no effect and ±100 for the full control effect); settings: SH-SY5Y GLuc-SERCaMP (Gaussia luciferase released on ER calcium loss) secretion, thapsigargin, luminescence; series mostly up to 38.4 µM
Summary of the method: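 The SH-SY5Y reporter protocol was run at 3 concentrations up to 38.3 uM (primary) or 11 concentrations (follow-up): 16 h compound, 100 nM thapsigargin for 4 h, then extracellular luciferase luminescence.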

[17] = qHTS Assay for Identification of Small Molecule Agonists for Hypoxia Response Element Signaling Pathway (AID 914; active = well fitted activation curve with a large enough effect in the signal ratio, with a control signal flat, not every such curve was filed as active; the % refers to the signal ratio; also: % of control where 0% means no effect); settings: ME-180 (cervical carcinoma) HRE-bla reporter, beta-lactamase ratio, CoCl2, 17 h; activation: stronger effect = higher value
Summary of the method: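 qHTS titration; ME-180 HRE-bla cells; EC50 CoCl2 co-treatment, 17 h at 37 degrees Celsius; CCF4 dye, ex 405nm, em 460nm and 530nm; %Activity from ratio; AC50.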

[18] = measured here: cell count channel max response
[19] = measured here: lipid channel max response

Lysosomal acid glucosylceramidase (Homo sapiens), sequence (P04062 whole entry, looked up): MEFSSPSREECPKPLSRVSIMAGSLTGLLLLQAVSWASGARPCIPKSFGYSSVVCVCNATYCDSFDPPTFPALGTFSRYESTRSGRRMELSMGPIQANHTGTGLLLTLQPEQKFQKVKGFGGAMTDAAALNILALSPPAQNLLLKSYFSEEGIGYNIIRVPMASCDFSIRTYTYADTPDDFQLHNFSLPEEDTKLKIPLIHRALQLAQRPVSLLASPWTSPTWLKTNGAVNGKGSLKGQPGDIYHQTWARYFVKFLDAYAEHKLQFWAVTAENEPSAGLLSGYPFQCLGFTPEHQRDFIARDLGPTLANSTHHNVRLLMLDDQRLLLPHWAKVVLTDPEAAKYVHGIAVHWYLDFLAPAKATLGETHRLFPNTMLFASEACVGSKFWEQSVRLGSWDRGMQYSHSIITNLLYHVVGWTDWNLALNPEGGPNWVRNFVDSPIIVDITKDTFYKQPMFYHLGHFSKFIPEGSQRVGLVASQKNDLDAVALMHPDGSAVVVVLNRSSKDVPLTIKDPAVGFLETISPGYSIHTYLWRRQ
Glucocorticoid receptor (Homo sapiens), sequence (P04150 whole entry, looked up, the tested form may be a part): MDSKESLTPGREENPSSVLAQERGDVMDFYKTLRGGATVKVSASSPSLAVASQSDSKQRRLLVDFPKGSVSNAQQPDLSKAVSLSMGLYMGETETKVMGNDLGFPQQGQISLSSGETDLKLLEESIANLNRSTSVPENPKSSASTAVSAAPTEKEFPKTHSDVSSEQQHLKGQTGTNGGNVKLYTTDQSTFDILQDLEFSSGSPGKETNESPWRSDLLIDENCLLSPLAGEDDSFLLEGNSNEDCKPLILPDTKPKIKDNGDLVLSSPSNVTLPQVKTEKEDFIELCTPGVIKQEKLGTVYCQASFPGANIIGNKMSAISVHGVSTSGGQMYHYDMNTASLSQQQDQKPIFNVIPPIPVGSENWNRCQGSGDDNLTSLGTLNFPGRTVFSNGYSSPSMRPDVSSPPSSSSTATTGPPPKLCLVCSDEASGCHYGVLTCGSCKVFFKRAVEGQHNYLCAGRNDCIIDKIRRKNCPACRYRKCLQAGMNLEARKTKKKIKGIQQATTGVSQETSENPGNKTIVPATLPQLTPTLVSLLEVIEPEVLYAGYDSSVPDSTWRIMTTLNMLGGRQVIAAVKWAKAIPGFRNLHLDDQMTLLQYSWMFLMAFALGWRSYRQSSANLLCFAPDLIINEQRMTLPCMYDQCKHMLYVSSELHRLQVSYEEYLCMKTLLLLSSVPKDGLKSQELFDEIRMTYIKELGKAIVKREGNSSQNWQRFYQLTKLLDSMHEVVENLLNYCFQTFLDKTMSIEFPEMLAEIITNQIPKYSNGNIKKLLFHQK
3',5'-cyclic-AMP phosphodiesterase 4B (Homo sapiens), sequence (Q07343 whole entry, looked up): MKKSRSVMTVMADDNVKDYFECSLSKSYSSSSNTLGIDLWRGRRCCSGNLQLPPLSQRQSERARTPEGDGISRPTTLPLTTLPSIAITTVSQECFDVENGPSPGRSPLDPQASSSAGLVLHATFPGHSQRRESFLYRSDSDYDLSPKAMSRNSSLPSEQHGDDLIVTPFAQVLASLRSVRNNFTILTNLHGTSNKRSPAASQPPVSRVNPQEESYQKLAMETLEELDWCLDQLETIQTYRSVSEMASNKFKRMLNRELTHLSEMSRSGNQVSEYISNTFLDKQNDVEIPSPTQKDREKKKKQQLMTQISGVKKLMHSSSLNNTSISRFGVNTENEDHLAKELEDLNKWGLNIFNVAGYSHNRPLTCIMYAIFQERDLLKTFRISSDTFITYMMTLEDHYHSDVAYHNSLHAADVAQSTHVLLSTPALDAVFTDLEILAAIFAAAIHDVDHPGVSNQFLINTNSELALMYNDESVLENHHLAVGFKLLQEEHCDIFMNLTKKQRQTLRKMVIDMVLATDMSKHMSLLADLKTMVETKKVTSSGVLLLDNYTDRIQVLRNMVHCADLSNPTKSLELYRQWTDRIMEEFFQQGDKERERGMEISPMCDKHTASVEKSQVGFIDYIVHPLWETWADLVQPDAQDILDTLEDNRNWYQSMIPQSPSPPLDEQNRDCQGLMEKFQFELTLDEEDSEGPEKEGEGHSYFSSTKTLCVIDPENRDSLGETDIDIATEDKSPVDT
Cytochrome P450 1A2 (Homo sapiens), sequence (P05177 whole entry, looked up): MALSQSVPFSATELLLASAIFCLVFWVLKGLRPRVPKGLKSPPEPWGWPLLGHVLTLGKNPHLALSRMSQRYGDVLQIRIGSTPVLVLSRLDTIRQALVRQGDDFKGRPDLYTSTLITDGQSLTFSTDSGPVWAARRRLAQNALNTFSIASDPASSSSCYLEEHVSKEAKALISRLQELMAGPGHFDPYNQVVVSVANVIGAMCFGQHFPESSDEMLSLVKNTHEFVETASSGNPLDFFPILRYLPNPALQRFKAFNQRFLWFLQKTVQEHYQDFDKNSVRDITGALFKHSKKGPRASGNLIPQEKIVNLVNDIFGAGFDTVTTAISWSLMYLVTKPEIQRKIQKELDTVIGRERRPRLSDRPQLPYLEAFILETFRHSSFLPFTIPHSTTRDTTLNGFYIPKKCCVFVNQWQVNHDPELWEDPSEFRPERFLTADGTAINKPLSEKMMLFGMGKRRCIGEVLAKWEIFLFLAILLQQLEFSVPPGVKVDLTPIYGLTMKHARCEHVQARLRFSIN
Cytochrome P450 3A4 (Homo sapiens), sequence (P08684 whole entry, looked up): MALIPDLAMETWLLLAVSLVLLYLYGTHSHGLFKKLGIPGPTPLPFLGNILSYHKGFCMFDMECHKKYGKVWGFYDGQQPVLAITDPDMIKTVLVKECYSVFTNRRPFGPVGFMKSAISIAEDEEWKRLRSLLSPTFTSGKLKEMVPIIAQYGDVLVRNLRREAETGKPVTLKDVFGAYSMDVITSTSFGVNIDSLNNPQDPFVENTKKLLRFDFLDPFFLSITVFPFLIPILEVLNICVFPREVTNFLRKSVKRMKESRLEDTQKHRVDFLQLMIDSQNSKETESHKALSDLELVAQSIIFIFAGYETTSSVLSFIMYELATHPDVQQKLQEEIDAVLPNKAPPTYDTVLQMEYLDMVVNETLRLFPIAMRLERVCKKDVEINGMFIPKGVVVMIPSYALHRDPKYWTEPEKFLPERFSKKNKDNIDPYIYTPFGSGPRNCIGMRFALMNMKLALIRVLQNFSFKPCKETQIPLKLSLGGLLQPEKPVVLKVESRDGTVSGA
Cytochrome P450 2D6 (Homo sapiens), sequence (P10635 whole entry, looked up): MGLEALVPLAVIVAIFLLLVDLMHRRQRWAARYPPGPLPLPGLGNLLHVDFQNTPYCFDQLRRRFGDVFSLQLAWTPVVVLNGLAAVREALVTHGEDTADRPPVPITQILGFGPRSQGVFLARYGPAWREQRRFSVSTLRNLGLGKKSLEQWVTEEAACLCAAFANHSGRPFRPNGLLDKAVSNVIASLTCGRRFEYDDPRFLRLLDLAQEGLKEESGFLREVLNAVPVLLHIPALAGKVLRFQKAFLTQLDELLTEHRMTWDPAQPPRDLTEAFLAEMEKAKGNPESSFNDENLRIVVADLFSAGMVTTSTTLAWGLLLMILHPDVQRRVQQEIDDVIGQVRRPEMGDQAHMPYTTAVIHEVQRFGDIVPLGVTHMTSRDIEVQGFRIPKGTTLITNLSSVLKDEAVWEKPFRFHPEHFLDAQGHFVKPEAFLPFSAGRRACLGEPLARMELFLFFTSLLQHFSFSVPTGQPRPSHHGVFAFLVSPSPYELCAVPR
Ubiquitin carboxyl-terminal hydrolase 1 (Homo sapiens), sequence (O94782 whole entry, looked up): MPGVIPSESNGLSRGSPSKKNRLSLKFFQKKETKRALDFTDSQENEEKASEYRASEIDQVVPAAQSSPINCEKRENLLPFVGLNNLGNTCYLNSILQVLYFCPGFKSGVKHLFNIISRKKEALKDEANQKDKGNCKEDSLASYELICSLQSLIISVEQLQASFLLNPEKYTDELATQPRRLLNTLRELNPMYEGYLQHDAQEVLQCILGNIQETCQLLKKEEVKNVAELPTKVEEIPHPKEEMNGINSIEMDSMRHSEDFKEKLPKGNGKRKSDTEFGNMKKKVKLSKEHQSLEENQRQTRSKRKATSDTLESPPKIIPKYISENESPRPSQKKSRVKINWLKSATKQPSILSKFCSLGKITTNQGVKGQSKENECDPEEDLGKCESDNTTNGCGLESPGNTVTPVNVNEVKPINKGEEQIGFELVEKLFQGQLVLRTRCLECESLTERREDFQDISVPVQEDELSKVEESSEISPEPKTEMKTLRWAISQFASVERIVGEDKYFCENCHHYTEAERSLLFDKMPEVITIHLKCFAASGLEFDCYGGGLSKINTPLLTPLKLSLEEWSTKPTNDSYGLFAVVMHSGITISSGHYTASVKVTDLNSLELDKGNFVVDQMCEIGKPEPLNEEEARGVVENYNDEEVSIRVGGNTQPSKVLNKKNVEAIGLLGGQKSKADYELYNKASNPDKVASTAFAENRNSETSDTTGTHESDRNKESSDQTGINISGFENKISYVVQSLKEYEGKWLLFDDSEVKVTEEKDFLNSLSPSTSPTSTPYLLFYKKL

Structure (SMILES) | Potency [1] | activity change, negative = inhibition [2] | Potency [3] | activity, negative = inhibition [4] | Potency [5] | Potency [6] | Potency [7] | Potency [8] | Potency [9] | Potency [10] | Potency [11] | Potency [12] | outcome [13] | activity change, negative = inhibition [14] | max response [14, 18] [%] | max response [14, 19] [%] | Potency [15] | outcome [16] | activation [17]
CN(C)Cc1ccccc1-c1cncnc1NCc1cccnc1 | > 11.4 µM (inactive) | -0.642% (inactive) | 12.6 µM (active) | 9.42% (inactive) | > 46 µM (inactive) | > 46 µM (inactive) | inactive | inactive | 1.58 µM (active) | inactive | 6.31 µM (active) | inactive | inactive | 2.08% (inactive) | 3.75 | 4.73 | inactive | inactive | 
COc1ccccc1-c1nc(NCCNC(C)=O)c2ccccc2n1 | > 11.4 µM (inactive) | -11.3% (inactive) | 15.8 µM (active) | 5.28% (inactive) | > 46 µM (inactive) | > 46 µM (inactive) | inactive | inactive |  |  | 6.31 µM (active) | inactive | inactive | 5.2% (inactive) | 8.82 | 14.5 | inactive | inactive | -0.258% (inactive)
Cn1cccc1C(=O)N1CCC2(CC1)CN(Cc1ccc(C#N)cc1)C2 | > 11.4 µM (inactive) | 6.46% (inactive) | inactive | -7.55% (inactive) |  | > 46 µM (inactive) | inactive | inactive |  |  |  |  |  | 4.17% (inactive) | 20.5 | 25.8 |  | inactive | 
Cc1noc(C)c1C(=O)N1CCC2(CCCN(Cc3ccccc3)C2)CC1 | > 11.4 µM (inactive) | 3.01% (inactive) | inactive | 4.66% (inactive) |  | > 46 µM (inactive) | inactive | inactive |  |  |  |  |  | 4.04% (inactive) | 15.8 | 21.7 |  | inactive | 
CC(=O)N1CCC2(CCN(Cc3ccccc3)CC2)CC1 | > 11.4 µM (inactive) | -7.18% (inactive) | inactive | -5.27% (inactive) |  | > 46 µM (inactive) | inactive | inactive |  |  |  |  |  | -3.2% (inactive) | -4.28 | -4.62 |  | inactive | 
COc1ccc(C(=O)N2CCC3(CCN(Cc4ccccc4OC)CC3)CC2)cc1 | > 11.4 µM (inactive) | -0.655% (inactive) | inactive | -4.81% (inactive) |  | > 46 µM (inactive) | inactive | inactive |  |  |  |  |  | 2.01% (inactive) | 10.3 | 16.6 |  | inactive | 
